Source: PubChem BioAssay (NCI)
Where “and” joins values, the source holds several entries; their conditions need not be identical. Identical values can stand only once. About 83,000 compounds went through this panel and 20% of them were active in at least one assay; those are over-represented in the sample as a whole.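 A percent growth of 40 corresponds to 60% growth inhibition; 0 means no net growth; -100 means all cells died. Active threshold: below 10.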 Calls of active or inactive are those of the source.

Tests used:
Assay in all cases: NCI-60 one-dose screen, 48 h (100 = growth as untreated, 0 = no growth, -100 = all killed)
Conditions in all cases: 10 µM unless noted
NCI-H23 lung = tested on: NCI-H23 lung
NCI-H226 lung = tested on: NCI-H226 lung
NCI-H322M lung = tested on: NCI-H322M lung
HOP-62 NSCLC = tested on: HOP-62 NSCLC
NCI-H460 lung = tested on: NCI-H460 lung
HOP-92 NSCLC = tested on: HOP-92 NSCLC
NCI-H522 lung = tested on: NCI-H522 lung
A549/ATCC NSCLC = tested on: A549/ATCC NSCLC
786-0 renal = tested on: 786-0 renal
COLO 205 colon = tested on: COLO 205 colon
DU-145 prostate = tested on: DU-145 prostate
K-562 leukemia = tested on: K-562 leukemia
MALME-3M melanoma = tested on: MALME-3M melanoma
MDA-MB-231 breast = tested on: MDA-MB-231 breast
RXF 393 renal = tested on: RXF 393 renal
SF-268 CNS = tested on: SF-268 CNS
SF-295 CNS = tested on: SF-295 CNS
SF-539 CNS = tested on: SF-539 CNS
UACC-257 melanoma = tested on: UACC-257 melanoma
M14 melanoma = tested on: M14 melanoma

Compound	growth (NCI-H23 lung)	growth (NCI-H226 lung)	growth (NCI-H322M lung)	growth (HOP-62 NSCLC)	growth (NCI-H460 lung)	growth (HOP-92 NSCLC)	growth (NCI-H522 lung)	growth (A549/ATCC NSCLC)	growth (786-0 renal)	growth (COLO 205 colon)	growth (DU-145 prostate)	growth (K-562 leukemia)	growth (MALME-3M melanoma)	growth (MDA-MB-231 breast)	growth (RXF 393 renal)	growth (SF-268 CNS)	growth (SF-295 CNS)	growth (SF-539 CNS)	growth (UACC-257 melanoma)	growth (M14 melanoma)
O=Nc1ccc(O)cc1	78.9% (inactive) and 94.9% (inactive)	95.5% (inactive) and 109% (inactive)	104% (inactive) and 97.4% (inactive)	101% (inactive) and 97.3% (inactive)	109% (inactive) and 96.9% (inactive)	90.4% (inactive) and 101% (inactive)	87.8% (inactive) and 78.5% (inactive)	99% (inactive) and 93.9% (inactive)	98.2% (inactive) and 110% (inactive)	104% (inactive) and 111% (inactive)	97.1% (inactive) and 114% (inactive)	109% (inactive) and 98.1% (inactive)	107% (inactive) and 135% (inactive)	84.9% (inactive) and 68.5% (inactive)	99.3% (inactive) and 112% (inactive)	88.7% (inactive) and 93.4% (inactive)	99.5% (inactive) and 105% (inactive)	90.2% (inactive) and 91.5% (inactive)	108% (inactive) and 96.8% (inactive)	97.8% (inactive) and 102% (inactive)
Nc1n[nH]c(=S)n1-c1ccc(Cl)cc1	95.9% (inactive)	93.9% (inactive)	98.7% (inactive)	94.5% (inactive)	99.6% (inactive)	85.9% (inactive)	97.2% (inactive)	100% (inactive)	93.7% (inactive)	117% (inactive)	108% (inactive)	102% (inactive)	102% (inactive)	112% (inactive)	96.7% (inactive)	100% (inactive)	148% (inactive)	93% (inactive)	93.5% (inactive)	101% (inactive)
N#C/C(=C1C=C/C(=N/O)C(Br)=C/1)c1ccccc1	78.3% (inactive)	32% (inactive)	42.4% (inactive)	16.3% (inactive)	8.25% (active)	-6.62% (active)	-43.3% (active)	27.6% (inactive)	20% (inactive)	83.2% (inactive)	-13.1% (active)	9.55% (active)	67.4% (inactive)	28.1% (inactive)	17% (inactive)	18.8% (inactive)	-8.83% (active)	-26% (active)	44.1% (inactive)	31.9% (inactive)
O=S(=O)(Nc1ccccc1)C1CCCCC1	98.6% (inactive) and 96.6% (inactive)	106% (inactive) and 103% (inactive)	103% (inactive) and 116% (inactive)	107% (inactive) and 101% (inactive)	112% (inactive) and 118% (inactive)	113% (inactive) and 108% (inactive)	84.5% (inactive) and 94.1% (inactive)	98.7% (inactive) and 108% (inactive)	105% (inactive) and 110% (inactive)	102% (inactive) and 122% (inactive)	108% (inactive) and 113% (inactive)	97.6% (inactive) and 93.8% (inactive)	121% (inactive) and 123% (inactive)	106% (inactive) and 105% (inactive)	120% (inactive) and 118% (inactive)	99% (inactive) and 114% (inactive)	105% (inactive) and 110% (inactive)	109% (inactive) and 95.4% (inactive)	108% (inactive) and 107% (inactive)	101% (inactive) and 99.5% (inactive)
CCOc1ccc(Nc2c3ccccc3nc3ccccc23)cc1	92.1% (inactive) and 36.3% (inactive) and 18.6% (inactive)	-12.9% (active) and 19.1% (inactive)	99.3% (inactive) and 44.4% (inactive) and 38.3% (inactive)	92.5% (inactive) and 37.1% (inactive) and 42.1% (inactive)	93.6% (inactive) and 3.2% (active) and 4.66% (active)	72.2% (inactive) and -5.95% (active) and -4.39% (active)	10.1% (inactive) and 35.9% (inactive)	87.5% (inactive) and 12.3% (inactive) and 21% (inactive)	84.8% (inactive) and 30.1% (inactive) and 43.7% (inactive)	103% (inactive) and -11.2% (active) and 24.5% (inactive)	104% (inactive) and 23.1% (inactive) and 35.2% (inactive)	81.3% (inactive) and 6.44% (active) and 3.81% (active)	99% (inactive) and 5.36% (active) and 13.2% (inactive)	94.2% (inactive) and 45.9% (inactive) and 48.4% (inactive)	83.7% (inactive) and -4.09% (active) and 10% (active)	108% (inactive) and 34.7% (inactive) and 45.7% (inactive)	65.7% (inactive) and 28.8% (inactive) and 17.1% (inactive)	94.5% (inactive) and 17.9% (inactive) and 11% (inactive)	96% (inactive) and 24.7% (inactive) and 44.7% (inactive)	95% (inactive) and 19.4% (inactive) and 40.4% (inactive)
COc1ccc(Cn2c(NCCN=C(N)N)nc(=O)n(Cc3ccc(F)cc3)c2=O)cc1	102% (inactive) and 89.5% (inactive)	97.3% (inactive) and 95.3% (inactive)	83% (inactive) and 90.7% (inactive)	71.6% (inactive) and 85.7% (inactive)	106% (inactive) and 104% (inactive)	82.8% (inactive)	90.2% (inactive) and 97.2% (inactive)	108% (inactive) and 107% (inactive)	98.5% (inactive) and 103% (inactive)	105% (inactive) and 97.8% (inactive)	104% (inactive) and 115% (inactive)	89.6% (inactive) and 94% (inactive)	91.7% (inactive) and 91.1% (inactive)	107% (inactive) and 103% (inactive)	95.5% (inactive) and 109% (inactive)	61.8% (inactive) and 52.5% (inactive)	102% (inactive)	102% (inactive) and 89.7% (inactive)	89.4% (inactive) and 101% (inactive)	97.9% (inactive) and 100% (inactive)
Cc1cc(-c2ccc(NS(=O)(=O)c3ccccc3)c(C)c2)ccc1NS(=O)(=O)c1ccccc1	85% (inactive) and 97.8% (inactive)	82.2% (inactive) and 92.1% (inactive)	92.7% (inactive) and 121% (inactive)	94.2% (inactive) and 111% (inactive)	78% (inactive) and 87.6% (inactive)	83.3% (inactive) and 88% (inactive)	52.8% (inactive) and 64.8% (inactive)	67% (inactive) and 80.5% (inactive)	96.8% (inactive) and 107% (inactive)	91.9% (inactive) and 121% (inactive)	93.8% (inactive) and 94.7% (inactive)	62.7% (inactive) and 65.9% (inactive)	79.6% (inactive) and 120% (inactive)	70.1% (inactive) and 74.5% (inactive)	70.1% (inactive) and 119% (inactive)	91.5% (inactive) and 106% (inactive)	58.1% (inactive) and 99.4% (inactive)	108% (inactive) and 95.9% (inactive)	93.6% (inactive) and 110% (inactive)	87.4% (inactive) and 99% (inactive)
